Measurements reported in PubChem BioAssay AID1671202 (University of Kansas High Throughput Screening Laboratory, 2021).
Values joined by “and” are separate entries in the source; they are usually repeats but may differ in a detail not shown here. Equal entries are not always repeated. Among all 190,000 compounds or so, about 6,900 (3.6%) were called active. What follows is part of a selection rich in actives, with near analogues and random picks from the rest. A number with no mark means an inactive call. Cut-off read from the data, not from the text of the source: active = inhibition above about 50%; inactive = the rest.

target: Huntingtin (Homo sapiens) (UniProt P42858); assay: mutant huntingtin-calmodulin interaction inhibitors – biochemical, AlphaScreen, primary screen (AID 1671202); conditions: AlphaScreen His-mHTT/GST-CaM binding, luminescence; at 15 µM, stronger effect = higher value;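 note: 0% = both proteins with DMSO and 100% = one protein alone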
Sequence (P42858 whole entry, looked up, stated change not applied): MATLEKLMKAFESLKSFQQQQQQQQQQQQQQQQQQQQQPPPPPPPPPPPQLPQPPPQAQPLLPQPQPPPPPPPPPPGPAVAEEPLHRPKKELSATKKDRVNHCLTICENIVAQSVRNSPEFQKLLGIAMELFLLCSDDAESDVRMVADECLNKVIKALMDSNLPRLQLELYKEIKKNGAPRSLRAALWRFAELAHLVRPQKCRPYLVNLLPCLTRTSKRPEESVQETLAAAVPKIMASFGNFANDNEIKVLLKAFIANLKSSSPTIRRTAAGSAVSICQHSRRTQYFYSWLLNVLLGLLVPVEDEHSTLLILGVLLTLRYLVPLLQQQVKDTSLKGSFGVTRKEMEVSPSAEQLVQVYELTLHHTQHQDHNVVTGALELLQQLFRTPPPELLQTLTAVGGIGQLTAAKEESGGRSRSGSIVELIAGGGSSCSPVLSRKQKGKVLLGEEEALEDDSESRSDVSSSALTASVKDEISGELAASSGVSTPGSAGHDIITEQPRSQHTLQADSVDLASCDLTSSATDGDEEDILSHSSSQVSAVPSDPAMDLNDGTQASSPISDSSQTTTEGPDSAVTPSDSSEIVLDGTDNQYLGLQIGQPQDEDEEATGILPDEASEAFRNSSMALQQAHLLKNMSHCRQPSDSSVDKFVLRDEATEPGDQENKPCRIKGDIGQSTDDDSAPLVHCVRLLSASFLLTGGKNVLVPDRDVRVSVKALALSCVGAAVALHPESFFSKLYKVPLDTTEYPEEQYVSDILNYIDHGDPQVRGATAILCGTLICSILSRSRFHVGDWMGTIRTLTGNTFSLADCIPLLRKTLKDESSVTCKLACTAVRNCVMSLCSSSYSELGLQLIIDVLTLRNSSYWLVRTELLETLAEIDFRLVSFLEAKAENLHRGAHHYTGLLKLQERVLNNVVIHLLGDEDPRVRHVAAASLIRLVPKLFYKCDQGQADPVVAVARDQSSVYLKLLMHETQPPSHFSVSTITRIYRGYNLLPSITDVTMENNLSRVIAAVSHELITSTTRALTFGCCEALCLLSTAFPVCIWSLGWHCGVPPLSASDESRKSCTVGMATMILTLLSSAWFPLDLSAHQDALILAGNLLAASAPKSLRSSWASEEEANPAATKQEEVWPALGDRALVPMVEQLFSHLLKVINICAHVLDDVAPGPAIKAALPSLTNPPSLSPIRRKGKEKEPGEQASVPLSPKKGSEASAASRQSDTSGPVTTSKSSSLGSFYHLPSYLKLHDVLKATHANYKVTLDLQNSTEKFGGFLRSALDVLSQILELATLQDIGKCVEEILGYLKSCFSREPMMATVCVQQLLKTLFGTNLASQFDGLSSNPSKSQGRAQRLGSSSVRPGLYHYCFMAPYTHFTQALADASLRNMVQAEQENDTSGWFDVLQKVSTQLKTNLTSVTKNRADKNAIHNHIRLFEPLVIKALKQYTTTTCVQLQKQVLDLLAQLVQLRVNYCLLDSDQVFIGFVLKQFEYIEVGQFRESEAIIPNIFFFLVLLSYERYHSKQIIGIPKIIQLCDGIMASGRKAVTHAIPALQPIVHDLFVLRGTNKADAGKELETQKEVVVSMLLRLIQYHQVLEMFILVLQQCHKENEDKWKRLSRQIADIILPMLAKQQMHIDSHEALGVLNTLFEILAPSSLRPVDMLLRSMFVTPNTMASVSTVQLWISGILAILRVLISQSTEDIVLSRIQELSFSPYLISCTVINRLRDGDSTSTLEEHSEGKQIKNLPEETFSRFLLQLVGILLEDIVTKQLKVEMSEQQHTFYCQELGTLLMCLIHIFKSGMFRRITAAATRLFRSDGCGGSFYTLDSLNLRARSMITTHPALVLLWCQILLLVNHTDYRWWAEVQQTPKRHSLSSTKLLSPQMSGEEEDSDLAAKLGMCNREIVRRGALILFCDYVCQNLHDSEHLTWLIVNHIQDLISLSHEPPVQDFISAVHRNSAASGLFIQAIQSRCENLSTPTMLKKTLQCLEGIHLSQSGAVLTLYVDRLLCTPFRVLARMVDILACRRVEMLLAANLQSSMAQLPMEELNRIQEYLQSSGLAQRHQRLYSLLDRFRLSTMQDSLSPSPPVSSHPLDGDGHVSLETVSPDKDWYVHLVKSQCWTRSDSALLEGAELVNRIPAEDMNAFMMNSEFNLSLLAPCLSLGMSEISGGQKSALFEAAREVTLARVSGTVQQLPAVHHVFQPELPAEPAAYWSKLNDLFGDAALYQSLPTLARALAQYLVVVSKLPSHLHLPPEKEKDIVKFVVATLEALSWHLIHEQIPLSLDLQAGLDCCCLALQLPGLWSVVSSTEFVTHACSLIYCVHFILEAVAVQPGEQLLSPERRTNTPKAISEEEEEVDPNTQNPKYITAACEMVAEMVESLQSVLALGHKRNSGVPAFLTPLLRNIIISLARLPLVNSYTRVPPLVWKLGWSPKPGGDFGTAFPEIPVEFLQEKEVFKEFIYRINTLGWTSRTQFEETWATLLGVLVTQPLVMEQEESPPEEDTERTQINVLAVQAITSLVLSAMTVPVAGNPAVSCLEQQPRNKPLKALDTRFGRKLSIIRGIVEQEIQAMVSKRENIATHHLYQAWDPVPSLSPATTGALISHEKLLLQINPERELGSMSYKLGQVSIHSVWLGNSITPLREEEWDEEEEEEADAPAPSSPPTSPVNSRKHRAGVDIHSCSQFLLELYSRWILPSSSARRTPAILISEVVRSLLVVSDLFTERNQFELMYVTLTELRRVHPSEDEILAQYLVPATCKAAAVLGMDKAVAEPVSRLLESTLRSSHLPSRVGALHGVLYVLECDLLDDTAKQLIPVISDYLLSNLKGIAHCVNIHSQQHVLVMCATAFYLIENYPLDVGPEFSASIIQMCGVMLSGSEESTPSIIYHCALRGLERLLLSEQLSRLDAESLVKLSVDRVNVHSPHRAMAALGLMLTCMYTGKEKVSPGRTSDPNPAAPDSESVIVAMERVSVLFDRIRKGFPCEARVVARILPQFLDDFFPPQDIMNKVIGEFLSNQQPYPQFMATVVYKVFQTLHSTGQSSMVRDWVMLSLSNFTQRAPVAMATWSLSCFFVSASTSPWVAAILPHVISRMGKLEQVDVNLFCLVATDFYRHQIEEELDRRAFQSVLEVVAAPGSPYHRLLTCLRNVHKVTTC

| Structure (SMILES) | inhibition |
| --- | --- |
| CCOc1ccc(NS(=O)(=O)c2ccc(Cl)cc2)cc1 | -13% |
| Brc1ccc(Nc2nc(-c3ccc4c(c3)OCO4)cs2)nc1 | -1.1% |
| CCCn1cnc2c1c(=O)n(CC)c(=O)n2-c1ccc(C)cc1 | 0.6% |
| COc1ccc(C2=N/C(=C\c3cccc([N+](=O)[O-])c3)C(=O)O2)c(Br)c1 | 3% |
| Cc1cccc(NC(=O)N2CCc3c(c(-c4nc(C5CC5)no4)nn3C)C2)c1 | 34.8% |
| CCOc1cc(CNC(=O)C2CCN(c3nnc4ccccn34)CC2)ccc1OC | 2.75% |
| COc1ccc(C2=NOC(C(=O)N3CCN(c4ccccc4)CC3)C2)cc1 (stereo unspecified) | -6.03% |
| Cn1c(C(=O)NCc2ccco2)cc2c1CCN(Cc1ccc(F)cc1)C2 | 40.4% |
| CCn1c(SCc2ccccc2F)nnc1-c1cccc([N+](=O)[O-])c1 | 13.8% |
| COc1cc(-c2ccc(O)c(O)c2)cc(=O)c2c(C)oc(C)c12 | 49% |
| Cc1ccc(-c2ccc(CN3C(C(C)C)C(=O)N(Cc4cn(CCC5OCCO5)nn4)CCS3(=O)=O)cc2)cc1 (stereo unspecified) | 14.9% |
| O=[N+]([O-])c1ccc(C=Nc2cccc(Cl)c2)cc1 | 30% |
| O=C(CSc1ncn[nH]1)c1ccc(O)c(O)c1 | -5.2% and -1% |
| COc1cc([N+](=O)[O-])ccc1N=Cc1c(C)[nH]n(-c2ccc(C)c(C)c2)c1=O | 11% |
| O=C(Nc1ccc(N2CCN(C(=O)C3CCCC3)CC2)nc1)c1ccc(F)cc1F | 1.5% |
| COc1ccc(-n2c(-c3cccc([N+](=O)[O-])c3)cn3c4c(=O)n(C)c(=O)n(C)c4nc23)cc1 | 4% |
| CCOc1ccc2nc(NC(=O)c3ccc(OC)cc3)sc2c1 | -5% |
| Cc1ccc(-c2nnc(C(=O)c3ccccc3)o2)cc1 | 0.5% |
| O=C(N1CCCC1)C12CC3CC(C1)CC(c1ccccc1)(C3)C2 | 2.5% |
| COCCN=C1Nc2ccccc2NC12CCCN(C(=O)Cc1cccs1)C2 (stereo unspecified) | 63% (active) |
| O=[N+]([O-])c1ccccc1/C=C/CN1CCC(O)CC1 | -1.3% |

| Structure (SMILES) | inhibition |
| --- | --- |
| CC(=O)NCc1csc(C2CCN(S(=O)(=O)c3ccc(C)cc3C)CC2)n1 | 6.65% |
| CCOc1ccc(CN2CCCC2c2c(C)noc2CC)cc1 (stereo unspecified) | -51.7% |
| Brc1ccc(CSc2cccc3cccnc23)cc1 | 54% (active) |
| COc1cc(Cl)ccc1C(=O)N1CCC(c2nc(CCNC(C)=O)cs2)CC1 | 5.03% |
| COc1ccc(N2CC(C(=O)Nc3ccc(C(C)C)cc3)CC2=O)cc1 (stereo unspecified) | 0.1% |
| COC(=O)C1CN(CC(C)C)CCS(=O)(=O)N1Cc1ccc(F)cc1 (stereo unspecified) | 7.2% |
| CCCN1CCN(c2ncnc3c2nc2n3CCCC2)CC1 | -1.5% |
| O=C(NCc1ccccc1)c1ccccn1 | -4.7% |
| CC(=O)C1=C(O)C(=O)N(c2nccs2)C1c1ccc([N+](=O)[O-])cc1 (stereo unspecified) | 10.1% |
| Cn1nc(COc2ccc(F)cc2)c2c1CCN(C(=O)Nc1ccc(F)cc1)C2 | 80% (active) |
| O=C(Nc1nncs1)c1ccc2nc(-c3ccco3)c(-c3ccco3)nc2c1 | 99.4% (active) |
| Cc1cccc(N=C/C=C/c2ccc([N+](=O)[O-])cc2)c1 | 72% (active) |
| Cc1cccc(C(=O)N2CCCC(C(=O)NC3CCCC3)C2)c1 (stereo unspecified) | 25.1% |
| COc1ccc(Cl)cc1C(=O)N1CCc2c(nc3cc[nH]n3c2=O)C1 | 9.45% |
| COc1ccc(C)cc1NC(=O)N1CC2CC(NC(=O)c3cccs3)C1C2 (stereo unspecified) | 3.7% |
| CCS(=O)(=O)NCc1nnnn1-c1ccc(F)c(F)c1 | -8.6% |
| CCN1c2ccc(C)cc2C(=O)NC12CCN(C(=O)c1cc(F)cc(F)c1)CC2 | 3.5% |
| CCCNC(=O)C1CN(C(=O)c2ccccc2F)CC1c1cccc(F)c1 (stereo unspecified) | -5.9% |
| CCOc1ccccc1NC(=O)N1CCC2(CC1)c1cccn1-c1ccc(C)cc1N2CC | 50.5% (active) |
| COc1cccc(C(=O)NCC2Cc3cc(OC)ccc3O2)c1 (stereo unspecified) | -0.8% |
| COc1ccc(N2C(=O)CC(Nc3ccc(OC(F)(F)F)cc3)C2=O)cc1 (stereo unspecified) | -4% |

| Structure (SMILES) | inhibition |
| --- | --- |
| Cc1nc(-c2ccccc2)oc1CC(=O)NCCN1CCCCCC1 | 100% (active) |
| CCN(CC)CCNC(=O)C1CCN(c2nnc3ccccn23)CC1 | 5.6% |
| CCNc1cc(N2CCC(CCC(=O)NCC(C)C)CC2)ncn1 | 0.14% |
| O=c1[nH]c2c(c(=O)[nH]1)C(c1cc([N+](=O)[O-])ccc1N1CCOCC1)O2 (stereo unspecified) | 3% |
| CS(=O)(=O)N1CCc2cc(NC(=O)Nc3ccccc3)ccc21 | 12.4% |
| CC(NC(=O)C1CCN(c2nccn3nc(-c4cccs4)cc23)CC1)c1ccccc1 (stereo unspecified) | 59.4% (active) |
| Cc1cc(NN)nc(-c2ccccc2O)n1 | 53.5% (active) |
| O=C1CSC(c2ccccc2[N+](=O)[O-])N1c1ccc(Br)cc1 (stereo unspecified) | 28% |
| O=C(CSc1nc(CC(=O)NCc2cccs2)cc(=O)[nH]1)NCc1ccco1 | 100% (active) |
| Cc1nc(-n2cccc2)sc1C(=O)NCc1cc(-c2ccco2)on1 | -1.3% |
| CC1CN(C(=O)C2(c3ccccc3)CC2)CC1c1nc(-c2cccnc2)no1 (stereo unspecified) | 29.4% |
| Cc1ccc(C)c(C(O)=C2C(=O)C(=O)N(CCCN3CCOCC3)C2c2ccncc2)c1 (stereo unspecified) | -2.8% |
| O=C(Nc1c2c(nn1-c1ccc(Cl)cc1)CSC2)c1cccc([N+](=O)[O-])c1 | -9% |
| Cc1ccc2c(c1)NC1(CCN(C(=O)c3ccccc3)CC1)c1cccn1-2 | 84.3% (active) |
| CCCCS(=O)(=O)N1CCc2c(nc3cc(-c4ccccc4Cl)[nH]n3c2=O)C1 | 21.9% |
| Cc1ccc(NC2CC(=O)N(c3cccc(Cl)c3)C2=O)cc1 (stereo unspecified) | -2% |
| COc1ccc(Br)cc1C=C(NC(=O)c1cc(OC)c(OC)c(OC)c1)C(=O)N1CC2CC(C1)c1cccc(=O)n1C2 (stereo unspecified) | 73.4% (active) |
| CNC(=O)C[C@H]1C(=O)N(c2ccc(OC)cc2)C[C@@H]1Cc1ccccc1 | -3.3% |
| Cc1ccc(C(=O)N2CCCC(COc3ccc(C(=O)N4CCOCC4)cc3)C2)cc1 (stereo unspecified) | 5.35% |
